About 13,000 (27%) of roughly 48,000 compounds showed an effect of 50% or more. Some of the results follow.
Test system: Wolbachia pipientis
Assay: Anti-Wolbachia Cell-Based Screen
Assay type: functional
Set-up: scale not given: in the data most compounds retested in dose-response had high values
Settings: 5 µM

Going from `Cc1nc(CO[C@H]2CN(C(=O)c3cccn3C)[C@@H]3COC[C@H]23)cs1.O=C(O)C(F)(F)F` to `Cc1nc(CO[C@H]2CN(C(=O)c3cnoc3C)[C@@H]3COC[C@H]23)cs1.O=C(O)C(F)(F)F`, the “Percent Effect” value falls from -15.2% to -46.26%.

Compared with `CC(=O)NCC(=O)N1C[C@H](OCc2cccnc2)[C@H]2COC[C@H]21`, `CC(C)NC(=O)N1C[C@H](OCc2cccnc2)[C@H]2COC[C@H]21.O=C(O)C(F)(F)F` is higher in “Percent Effect” value: -9.929% for the first, 112.7% for the second.

First: O=C(Cc1ccccn1)N1C[C@H](OCc2cccnc2)[C@H]2COC[C@H]21.O=C(O)C(F)(F)F.O=C(O)C(F)(F)F
Second: CCS(=O)(=O)N1C[C@@H](OCc2cccnc2)[C@H]2OCCC[C@H]21.O=C(O)C(F)(F)F
The “Percent Effect” value of the first is higher: 111.5% for the first, -26.44% for the second.

First: O=S(=O)(NCCNc1ccc(-n2cccn2)nn1)c1ccccc1
Second: O=C(NCCc1ccn(-c2ccccc2)n1)N1CCC1
The “Percent Effect” value of the first is lower: -3.314% for the first, 5.708% for the second.

Compared with `Cc1noc(C)c1CN(C)C(=O)c1cnc(C2CC2)nc1O`, `Cc1cnn(CC2CCCN2c2nn3cc(C)nc3s2)c1` (stereo unspecified) is higher in “Percent Effect” value: -11.89% for the first, 9.552% for the second.

First: O=C(NCc1cccc2cccnc12)N1CCC(n2cncn2)CC1
Second: Cc1ccccc1CNC(=O)N1CCC(n2cncn2)CC1
The “Percent Effect” value of the first is lower: -5.707% for the first, 111.6% for the second.

First: CCOc1ncccc1CNC(=O)N1CCC(n2cncn2)CC1
Second: CCOc1ccccc1CNC(=O)N1CCC(n2cncn2)CC1
The “Percent Effect” value of the first is lower: 108.5% for the first, 121.4% for the second.

First: Cc1cc(C(C)NC(=O)N2CCC(n3cncn3)CC2)c(C)s1 (stereo unspecified)
Second: CC(C)Oc1ccccc1CNC(=O)N1CCC(n2cncn2)CC1
The “Percent Effect” value of the first is lower: 2.137% for the first, 15.2% for the second.

Going from `CCOc1ncccc1CNC(=O)N1CCCC1c1ccncc1` (stereo unspecified) to `CCOc1ccc(C(=O)N2CCCC2c2cnn(C)c2)cn1` (stereo unspecified), the “Percent Effect” value rises from 0.3129% to 110.2%.

First: CCC(CC)c1cc(CNC(=O)N2CCCN(C(C)=O)CC2)on1
Second: CCOC1CCN(C(=O)NCc2ccc(C(=O)N(C)C(C)C)cc2)CC1
The “Percent Effect” value of the first is higher: -7.46% for the first, -14.18% for the second.

First: O=S(=O)(CC1CCCCC1)NCc1ccc(O)nc1
Second: Cn1cc(C2CCCN2C(=O)c2ccc(OCC3CC3)nc2)cn1 (stereo unspecified)
The “Percent Effect” value of the first is lower: -3.814% for the first, 114.7% for the second.

Going from `CC1CCN(C(=O)c2ccnc(-n3cncn3)c2)c2ccccc21` (stereo unspecified) to `O=C(NCCc1ccn(-c2ccccc2)n1)N1CCCC(O)C1` (stereo unspecified), the “Percent Effect” value rises from 8.063% to 108.2%.

Going from `CC(C)OC[C@H]1CCC[C@]12CN(C(=O)C1CCOCC1)CCO2` to `COC[C@@H]1CCC[C@@]12CN(C(=O)C1CCOCC1)CCO2`, the “Percent Effect” value rises from 106.2% to 108.7%.

First: Cn1ccc(N2CCCC(NC(=O)c3ccc(Cl)o3)C2=O)n1 (stereo unspecified)
Second: CNC(=O)c1ccc(C(=O)N2CCCC2c2cnn(C)c2)cn1 (stereo unspecified)
The “Percent Effect” value of the first is lower: -25.47% for the first, 5.729% for the second.

Compared with `COc1cc(F)ccc1N1CCN(Cc2nc(C)c(C)o2)CC1`, `COCCn1cc(C(=O)N2CCCC2c2cnn(C)c2)ccc1=O` (stereo unspecified) is lower in “Percent Effect” value: -8.318% for the first, -26.74% for the second.

First: Cc1cn2nc(N3CCCC3C(=O)N3CCN(C)CC3)sc2n1 (stereo unspecified)
Second: Cc1cn2nc(N3CCCC3CC(C)(C)C)sc2n1 (stereo unspecified)
The “Percent Effect” value of the first is lower: -72.4% for the first, 1.66% for the second.

First: Cc1cn2nc(N3CCCC3Cn3cccn3)sc2n1 (stereo unspecified)
Second: Cc1cn2nc(N3CCCCC3Cn3cccn3)sc2n1 (stereo unspecified)
The “Percent Effect” value of the first is lower: 112.3% for the first, 120.6% for the second.

First: Cc1cnn(CC2CCCCN2c2nn3cc(C)nc3s2)c1 (stereo unspecified)
Second: Cc1cn2nc(N3CCCC3Cn3cncn3)sc2n1 (stereo unspecified)
The “Percent Effect” value of the first is higher: 94.21% for the first, 1.731% for the second.

Going from `Cc1cn2nc(N3CCCC3Cn3nc(C)cc3C)sc2n1` (stereo unspecified) to `Cc1cn2nc(N3CCCC3Cn3nc(C)nc3C)sc2n1` (stereo unspecified), the “Percent Effect” value rises from 8.981% to 128.5%.

Compared with `CC(C)(C)c1cn2nc(N3CCCC3Cn3cncn3)sc2n1` (stereo unspecified), `CC(C)(C)c1cn2nc(N3CCCCC3Cn3cncn3)sc2n1` (stereo unspecified) is higher in “Percent Effect” value: -4.327% for the first, 11.04% for the second.

Going from `CC(C)(C)c1cn2nc(N3CCCC3Cn3cccn3)sc2n1` (stereo unspecified) to `Cc1cnn(CC2CCCN2C(=O)c2ccc(OC(C)C)nc2)c1` (stereo unspecified), the “Percent Effect” value falls from 7.986% to -7.33%.

Compared with `CCN1CCN(C(=O)c2[nH]c3ccccc3c2Cl)[C@H]2CS(=O)(=O)C[C@H]21`, `CCOC1CCN(C(=O)NCCc2ccn(-c3ccccc3)n2)CC1` is higher in “Percent Effect” value: 2.793% for the first, 152.6% for the second.

First: COCCNc1ccccc1CNC(=O)NCc1cnc(C)s1
Second: CC1(C)CN(C(=O)NCCc2ccn(-c3ccccc3)n2)CCO1
The “Percent Effect” value of the first is higher: -0.4507% for the first, -7.348% for the second.

Compared with `COc1ccc(C(=O)N2CCCC2c2cnn(C)c2)cn1` (stereo unspecified), `CC(C)Oc1ccc(C(=O)N2CCCC2c2cnn(C)c2)cn1` (stereo unspecified) is lower in “Percent Effect” value: 112.3% for the first, 97.67% for the second.

Going from `Cc1nnc(CN(C)S(=O)(=O)c2ccc(Br)cc2Cl)n1C` to `CC(C)Oc1cccc(C(=O)C2CCCN(S(=O)(=O)C(C)C)C2)c1` (stereo unspecified), the “Percent Effect” value falls from 5.813% to 1.86%.

First: Cc1nn(CCO)c(C)c1CNC1CCCCc2ccccc21 (stereo unspecified)
Second: O=C(NCCc1ccn(-c2ccccc2)n1)N1CCCC(CO)C1 (stereo unspecified)
The “Percent Effect” value of the first is lower: 2.659% for the first, 104.8% for the second.

Going from `O=C(NCCc1ccn(-c2ccccc2)n1)N1CCSCC1` to `CCOC1CCCN(C(=O)NCCc2ccn(-c3ccccc3)n2)C1` (stereo unspecified), the “Percent Effect” value falls from 87.95% to 9.361%.

First: O=C(NCCC1Cc2ccccc2C1)N1CCCC(O)C1 (stereo unspecified)
Second: O=C(NCCc1ccn(-c2ccc(F)cc2)n1)C1CCCOC1 (stereo unspecified)
The “Percent Effect” value of the first is higher: -12.54% for the first, -15.61% for the second.
